Source: PubChem (National Center for Advancing Translational Sciences (NCATS))
LASV entry inh: qHTS for Inhibitors of binding or entry into cells for Lassa Virus; AID 540256, 2011; Potency, µM (highest dose often 37.9 µM), without a hit: at the highest dose activity change, negative = inhibition, hits mostly inhibitors; Lassa virus pseudotype entry inhibition, cell reporter; 300,000 compounds, 1.2% hits; calls by dose curve; tested in HEK293 cells; note: potency is the fitted concentration of half-maximal effect; nearly all actives have a fitted effect of over 50% in size
HCMV antiviral: qHTS Assay for inhibitors of the human cytomegalovirus (HCMV) | HFF cells, HCMV-luciferase reporter, 72 h; stronger effect = lower value | activity change, negative = inhibition, % at 57.5 µM | 410,000 compounds, 4.5% hits | AID 1259415, 2018; in the data active = activity change below about -60%; inconclusive = no clear call, values can overlap the other calls; inactive = above about -39%
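Compounds were evaluated in HFFs infected with an HCMV luciferase reporter virus (MOI 1 PFU/cell). Luciferase in lysates collected 72 h post infection served as the replication measure.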
Marburg entry inh: qHTS for inhibitors of binding or entry into cells for Marburg Virus | Potency, µM (highest dose often 37.8 µM), inactives show top-dose activity change, negative = inhibition, actives largely listed as inhibitors | 300,000 compounds, 1.8% hits | Marburg virus pseudotyped entry inhibition, cell reporter; calls by dose curve; tested in HEK293 cells; note: potency is the fitted concentration of half-maximal effect
VACV Venus inh: qHTS for Stage-Specific Inhibitors of Vaccinia Orthopoxvirus: Venus Reporter Primary qHTS | Vaccinia virus Venus reporter expression, fluorescence | Potency, µM (series often up to 36.5 µM), inactives show at the top dose activity change, negative = inhibition, usual class: inhibitors | 330,000 compounds, 0.46% hits; calls by dose curve; tested in A549 cells; note: potency is the fitted concentration of half-maximal effect; nearly all actives have a fitted effect of over 30% in size
FMDV antiviral: High Throughput Screening for Foot and Mouth Disease Virus Antivirals; FMDV antiviral cell-based qHTS; Potency, µM (titrated, usually from 57.9 µM), without a hit: at the highest dose activity change, negative = inhibition, hits mostly inhibitors; 410,000 compounds, 1.2% hits; AID 1159524, 2015; calls by dose curve; tested in HEK293T cells; note: read-out not given here; potency is the fitted concentration of half-maximal effect; nearly all actives have a fitted effect of over 45% in size
VACV mCherry inh: qHTS for Stage-Specific Inhibitors of Vaccinia Orthopoxvirus: mCherry Reporter Primary qHTS. Vaccinia virus mCherry reporter infection, fluorescence. Potency, µM (doses to about 36.5 µM), without a hit: top-dose activity change, negative = inhibition, actives largely listed as inhibitors. 310,000 compounds, 0.63% hits. AID 720579, 2013; calls by dose curve; tested in A549 cells; note: potency is the fitted concentration of half-maximal effect; nearly all actives have a fitted effect of over 35% in size
* marks the source's active call; other numbers are inactive results; [ ] = dose if it differs, or a comment. Compounds with a hit are over-represented: about 6.5% of the library has one in this group of screens. % is set by controls: 0 for no effect and ±100 for the full control effect.

How did O=C(Nc1ccnn1C1CCN(Cc2ccc(F)cc2)CC1)C1CC1 do in these assays?
HCMV antiviral: inconclusive; FMDV antiviral: 12.7%

Results for COCC1CCN(Cc2cn(Cc3ccccc3)nc2-c2cc3ccccc3o2)CC1 ?
LASV entry inh: inconclusive; HCMV antiviral: 5.3; Marburg entry inh: inconclusive; VACV Venus inh: -19.2%; FMDV antiviral: -5.1%; VACV mCherry inh: -23.8%

How did Cc1ccc2c(CNCCc3ccc(Cl)cc3)c(C(=O)O)n(Cc3ccc(F)cc3)c2c1 do in these assays?
LASV entry inh: -28.6%[46.1 µM]; HCMV antiviral: -105.8*; VACV Venus inh: -14.6%; FMDV antiviral: -16.8%; VACV mCherry inh: -12.8%

What do the screens show for `O=C1C(Nc2ccccc2)=C(N2CCCCC2)C(=O)c2ccccc21`?
LASV entry inh: -17.0%; HCMV antiviral: -68.8*; Marburg entry inh: inconclusive; VACV Venus inh: inconclusive; FMDV antiviral: -3.3%; VACV mCherry inh: 15.0%[1.46 µM]

Results for Oc1ccc(N2CCN(C(c3ccc(Cl)cc3)c3nnnn3Cc3ccc(F)cc3)CC2)cc1 (configuration not stated) ?
VACV Venus inh: -14.4%; VACV mCherry inh: -10.5%

Results for C/C(=N\NC(=S)NCc1ccccc1)c1ccc(C)o1 ?
LASV entry inh: inconclusive; HCMV antiviral: -106.8*; Marburg entry inh: 21.6%[46.1 µM]; VACV Venus inh: -24.8%; FMDV antiviral: 25.6%; VACV mCherry inh: inconclusive

How did CCOc1ccc(NC(=O)Cc2cccc3ccccc23)c([N+](=O)[O-])c1 do in these assays?
LASV entry inh: 3.7%; HCMV antiviral: -73.5*; Marburg entry inh: 2.3%[46.1 µM]; VACV Venus inh: -4.4%; FMDV antiviral: -14.7%; VACV mCherry inh: -17.6%

How did COc1ccccc1NC(=S)N=Nc1c(O)[nH]c2ccc(Br)cc12 do in these assays?
HCMV antiviral: -66.5*; FMDV antiviral: -21.9%

How did CCN1CCN(c2c(/C=C3\SC(=S)N(Cc4ccco4)C3=O)c(C)c(C#N)c(=O)n2C)CC1 do in these assays?
LASV entry inh: inconclusive; HCMV antiviral: -72.9*; Marburg entry inh: 12.6µM*; VACV Venus inh: 35.6%; FMDV antiviral: -17.4%; VACV mCherry inh: inactive

What do the screens show for `CCOC(=O)c1ccccc1NC(=O)N1CCc2c(sc(C)c2CC)C1c1ccccc1` (configuration not stated)?
LASV entry inh: 23.1%[46.1 µM]; HCMV antiviral: -6.6; VACV Venus inh: -4.0%; FMDV antiviral: -18.5%; VACV mCherry inh: -15.5%

What do the screens show for `CC(=O)Nc1cc(-c2cccc(C(=O)NCCN(C)C)c2)cn2c(-c3cccc(C(F)(F)F)c3)cnc12`?
HCMV antiviral: -99.6*; VACV Venus inh: inconclusive; FMDV antiviral: -20.6%; VACV mCherry inh: inconclusive

Results for CCN(CC)S(=O)(=O)c1ccc2c(c1)c(=O)c(C(=O)NCc1ccc3c(c1)OCO3)cn2C ?
LASV entry inh: 4.1%; Marburg entry inh: 13.3%

What do the screens show for `O=C(CCCCn1c(=O)c2ccccc2n(CC(=O)Nc2cccc(F)c2)c1=O)NCc1ccccc1Cl`?
LASV entry inh: -13.1%[46.1 µM]; HCMV antiviral: 13.3; Marburg entry inh: inconclusive; VACV Venus inh: -6.1%; FMDV antiviral: inconclusive; VACV mCherry inh: -17.8%

What do the screens show for `CCN1CCN(CC(=O)n2c3c(c4ccccc42)CC(C)CC3)CC1` (configuration not stated)?
LASV entry inh: -26.2%; HCMV antiviral: -30.2; Marburg entry inh: inconclusive; VACV Venus inh: -16.7%; FMDV antiviral: -22.8%

Results for COc1ccc(-c2coc3c(C(=O)Nc4cccc(C(C)=O)c4)cccc23)c(C)c1 ?
HCMV antiviral: -23.9; VACV Venus inh: -15.7%; FMDV antiviral: 0.0%; VACV mCherry inh: -3.3%

How did COCC1CCCN(Cc2cn(Cc3ccccc3)nc2-c2cc3ccccc3o2)C1 (configuration not stated) do in these assays?
LASV entry inh: inconclusive; HCMV antiviral: -77.7*; Marburg entry inh: 2.51µM*; VACV Venus inh: -24.7%; FMDV antiviral: -13.1%; VACV mCherry inh: -20.8%

What do the screens show for `COc1cc(/C=C/c2ccc3cccc(OC)c3n2)c(O)c([N+](=O)[O-])c1`?
HCMV antiviral: -37.3; FMDV antiviral: -22.7%

Results for CCN(c1ccccc1)S(=O)(=O)c1ccc(C(=O)Nc2ccncc2)cc1 ?
LASV entry inh: inconclusive; HCMV antiviral: -25.3; Marburg entry inh: inconclusive; VACV Venus inh: -24.3%; FMDV antiviral: 25.1µM*; VACV mCherry inh: -10.6%

What do the screens show for `Cc1ccc(-n2nc3cc(C)c(NC(=S)NC(=O)/C=C/c4ccco4)cc3n2)cc1`?
LASV entry inh: inconclusive; HCMV antiviral: -24.5; Marburg entry inh: inconclusive; VACV Venus inh: -4.3%; FMDV antiviral: 13.2%; VACV mCherry inh: -14.1%

How did COc1ccc(C2C(C#N)=C(N)Oc3c2sc2nc(C)cc(C)c32)cc1 (configuration not stated) do in these assays?
LASV entry inh: inconclusive; HCMV antiviral: -68.1*; Marburg entry inh: inconclusive; VACV Venus inh: -13.2%; FMDV antiviral: 39.8µM*; VACV mCherry inh: -23.8%

Results for COc1ccc2c(c1)OC(C)CN(CCNC(=O)c1cc3cc(F)ccc3[nH]1)C2 (configuration not stated) ?
VACV Venus inh: -10.1%; FMDV antiviral: 16.8%; VACV mCherry inh: -13.2%

How did Cc1cnc(C)c(-c2cc(F)cc3c2OC(CNC(=O)Cc2ccccc2C)C3)n1 (configuration not stated) do in these assays?
VACV Venus inh: 5.2%; FMDV antiviral: -7.5%; VACV mCherry inh: -9.6%

Results for O=c1[nH]c(-c2ccccn2)nc(C(F)(F)F)c1Br ?
LASV entry inh: inconclusive; HCMV antiviral: 25.2; Marburg entry inh: inconclusive; VACV Venus inh: -16.6%; FMDV antiviral: -26.4%; VACV mCherry inh: 11.2µM*

What do the screens show for `O=C(NCc1ccccc1Cl)c1ccc(S(=O)(=O)Nc2cccc(C(F)(F)F)c2)cc1`?
LASV entry inh: inconclusive; HCMV antiviral: -65.7*; Marburg entry inh: inconclusive; VACV Venus inh: -5.6%; FMDV antiviral: 3.4%; VACV mCherry inh: inactive

Results for COc1ccccc1N(CC(=O)Nc1c(C)cccc1C)S(C)(=O)=O ?
LASV entry inh: 4.0%; HCMV antiviral: -8.2; Marburg entry inh: -0.9%; VACV Venus inh: -10.4%; VACV mCherry inh: -1.0%

What do the screens show for `COc1ccc(C(=O)c2cc([N+](=O)[O-])ccc2N2CCOCC2)cc1`?
LASV entry inh: inconclusive; HCMV antiviral: -99.1*; Marburg entry inh: inconclusive; VACV Venus inh: inconclusive; FMDV antiviral: -11.6%; VACV mCherry inh: inconclusive
